Screens deposited in PubChem by National Center for Advancing Translational Sciences (NCATS).
Rows were chosen to be rich in hits. Some 21% of all compounds tested hit in one or more screens of this group.
DT40 TDP1 no CPT = qHTS for Inhibitors of human tyrosyl-DNA phosphodiesterase 1 (TDP1): qHTS in cells in absence of CPT | actives 15% (n = 420,000) | DT40 Tdp1-/- hTDP1 cells, no CPT, ATP luminescence, 48 h | Potency, µM (doses to about 46.2 µM), for the others: at the highest dose activity change, negative = growth inhibition, usual class: inhibitors; further: potency means the concentration at half of the fitted maximal effect; nearly all actives have a fitted effect of over 55% in size
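Luminescent ATP content (CellTiter-Glo) served as the growth readout. Knockout chicken DT40 cells expressing human TDP1 were exposed to compounds without camptothecin for a minimum 48 hr at 37 °C.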
DT40 TDP1 CPT = DT40-hTDP1 cell growth loss with CPT. chicken DT40 Tdp1-/-;hTDP1 cells + 20 nM CPT, ATP luminescence, 48 h. Potency, µM (top dose mostly 46.2 µM), inactives show at the highest dose activity change, negative = growth inhibition, hits mostly inhibitors. actives 12% (n = 420,000). AID 686979; further: potency means the concentration at half of the fitted maximal effect; nearly all actives have a fitted effect of over 55% in size
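Chicken DT40 Tdp1-/- cells stably complemented with human TDP1 were seeded at 400 cells/well in medium containing 20 nM camptothecin, exposed to pin-transferred compounds, and grown at 37 °C for at least 48 hr. Viability was read as ATP luminescence.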
RORgamma inh = inhibitors of mouse ROR gamma transcriptional activity. actives 5.4% (n = 310,000). Potency, µM (titrated, usually from 53.6 µM), inactives show at the top dose activity change, negative = inhibition, actives largely listed as inhibitors. P51450. Drosophila S2 Gal4-RORgamma UAS-luciferase reporter, 20 h; further: potency means the concentration at half of the fitted maximal effect; nearly all actives have a fitted effect of over 60% in size
Target sequence (P51450 whole entry, looked up, the tested form may be a part): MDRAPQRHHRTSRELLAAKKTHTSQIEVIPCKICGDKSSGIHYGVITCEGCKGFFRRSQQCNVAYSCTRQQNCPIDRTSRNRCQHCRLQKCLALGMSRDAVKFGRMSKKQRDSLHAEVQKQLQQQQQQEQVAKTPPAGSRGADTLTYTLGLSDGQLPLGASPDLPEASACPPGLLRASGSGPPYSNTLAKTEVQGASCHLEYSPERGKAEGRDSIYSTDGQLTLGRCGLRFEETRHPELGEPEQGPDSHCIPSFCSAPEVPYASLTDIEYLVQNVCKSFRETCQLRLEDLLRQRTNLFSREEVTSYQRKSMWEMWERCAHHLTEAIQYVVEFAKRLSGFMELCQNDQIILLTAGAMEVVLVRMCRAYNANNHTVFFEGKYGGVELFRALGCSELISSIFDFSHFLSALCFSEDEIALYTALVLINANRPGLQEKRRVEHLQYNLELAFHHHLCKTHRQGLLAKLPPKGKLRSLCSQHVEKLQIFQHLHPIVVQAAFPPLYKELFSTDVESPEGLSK
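A Gal4/UAS one-hybrid system in insect cells: metallothionein-promoter Gal4–ROR gamma fusion plus Photinus luciferase reporter. Copper sulfate 700 uM final, 20 hr ambient incubation, luminescent detection after 10 min with reagent.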
ELG1 repair inh = ELG1-dependent DNA repair inhibition | actives 2.3% (n = 330,000) | AID 504467 | HEK293T ELG1-luciferase reporter, luminescence, 16 h; DNA damage induced by 5-fluorouridine | Potency, µM (series often up to 46.1 µM), for the others: at the highest dose activity change, negative = inhibition, usual class: inhibitors; further: potency means the concentration at half of the fitted maximal effect; nearly all actives have a fitted effect of over 55% in size
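In this reporter screen, reduction of luminescence relative to DMSO vehicle indicated activity. Compounds and 5-fluorouridine were added together to 2,000 cells per well, incubated for 16 hr at 37 °C, then developed with ONE-Glo.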
IL1B secr inh = inflammasome signaling inhibition, IL-1 beta readout; THP-1 LPS/ATP IL-1B secretion, AlphaLISA, 16 h; hits give low values; actives 4.7% (n = 360,000); activity change, % at 57.5 µM; in the data active means activity change below about -50%; inconclusive means mostly about -30% to -49%
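Secreted IL-1B measured by AlphaLISA bead assay after 16 h compound exposure of THP-1 cells; compounds (final up to 57.5 uM) added 1 h before LPS (250 ng/mL) and ATP (1.25 mM) stimulation; lower signal means less secretion.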
VP16 counter = Gal4-VP16 reporter inhibition counter-screen; Drosophila S2 Gal4-VP16 UAS-luciferase, luminescence, 20 h; Potency, µM (highest dose often 53.6 µM), inactives show at the highest dose activity, negative = inhibition, hits mostly inhibitors; actives 3.5% (n = 310,000); AID 2546;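 further: Gal4-VP16 expression switched on by copper sulfate through the metallothionein promoter; potency means the concentration at half of the fitted maximal effect; nearly all actives have a fitted effect of over 50% in size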
Numbers without * were called inactive; [ ] = remark or other dose. Unless noted, the call rests on the fitted dose curve; in most records, active means well fitted curve in the direction sought with a large enough effect; inconclusive means small, poorly fitted or top-dose-only effect, or another doubt; inactive means no such curve, though single readings can be large; an effect the other way counts as inactive or inconclusive. On the % scale 0 is the no-effect control and ±100 the full control effect.

`COc1cc(OC)c(NC(=O)CC(c2cccs2)N2Cc3ccccc3C2=O)cc1Cl` (stereo unspecified) gave DT40 TDP1 no CPT 18µM* and DT40 TDP1 CPT 23µM*.
COc1ccc(-c2cc(C(=O)N(C)CCc3ccc(OC)c(OC)c3)c3ccccc3n2)cc1 was read as DT40 TDP1 no CPT 23µM*, DT40 TDP1 CPT 15µM*, RORgamma inh 5µM*, ELG1 repair inh 13%, IL1B secr inh -5 and VP16 counter -9%.
Screening COc1ccc(CCNC2=CC(=O)CCC2)cc1OC returned DT40 TDP1 no CPT -13%, DT40 TDP1 CPT -19% and IL1B secr inh 99.
O=C(N/N=C/c1ccc[nH]1)c1ccc(COc2cccc3cccnc23)cc1 was read as DT40 TDP1 no CPT -47%, DT40 TDP1 CPT -16%, RORgamma inh 13µM*, ELG1 repair inh inconclusive, IL1B secr inh -89* and VP16 counter 14µM*.
`COc1cc(NC(=O)c2onc(C)c2Cl)cc(OC)c1OC` gave DT40 TDP1 no CPT 3%, DT40 TDP1 CPT 0%, RORgamma inh 2%, ELG1 repair inh 13%, IL1B secr inh 0 and VP16 counter 17%.
`C#Cc1ccc(CN2CCCC(C(=O)Nc3ccccc3Oc3cccnc3)C2)cc1` (stereo unspecified) gave DT40 TDP1 no CPT inconclusive, DT40 TDP1 CPT inconclusive, RORgamma inh -5%, ELG1 repair inh -10%, IL1B secr inh inconclusive and VP16 counter -6%.
For CCOc1ccccc1NC(=O)Cn1c(=O)nc(-c2ccccc2F)c2cc(Cl)ccc21 the results were DT40 TDP1 no CPT 21µM* and DT40 TDP1 CPT inconclusive.
CN(c1ccccc1)S(=O)(=O)c1ccc(C(=O)Nc2nnc(C3=COCCO3)o2)cc1 was read as DT40 TDP1 no CPT inconclusive, DT40 TDP1 CPT inconclusive, RORgamma inh 1.1µM*, ELG1 repair inh inconclusive, IL1B secr inh 0 and VP16 counter 4.5µM*.
Screening Cc1cccc[n+]1CC(=O)c1ccc(Cl)cc1 returned DT40 TDP1 no CPT -2%, DT40 TDP1 CPT -2% and IL1B secr inh -5.
Screening CC1(C(=O)NS(=O)(=O)C2CC2)CCN(C(=O)c2ccc(F)cc2Cl)C1 (stereo unspecified) returned DT40 TDP1 no CPT 21%, DT40 TDP1 CPT 3% and IL1B secr inh 14.
Screening Cc1ccc(OCCCCN2CCC(C)CC2)cc1 returned DT40 TDP1 no CPT -17%, DT40 TDP1 CPT 3%, RORgamma inh -14%, ELG1 repair inh -1%, IL1B secr inh -2 and VP16 counter 0%.
COc1cc(C2CC(=O)Oc3ccc(O)cc32)cc(OC)c1OC (stereo unspecified) was read as RORgamma inh 5% and VP16 counter -11%.
CCCS(=O)(=O)NCc1c(C)ncc2c1CCN(C(=O)/C=C/c1ccc(F)cc1F)C2 was read as DT40 TDP1 no CPT -24% and DT40 TDP1 CPT -3%[9.04 µM].
COc1ccc(N2CC(NC(=O)/C=C\c3ccc4c(c3)OCO4)CC2=O)cc1OC (stereo unspecified) was read as DT40 TDP1 no CPT -15% and DT40 TDP1 CPT 2%.
Cc1cccnc1NC(=O)COc1ccc2oc3c(c2c1)CCCC3 was read as DT40 TDP1 no CPT inconclusive, DT40 TDP1 CPT -23%, RORgamma inh -7%, ELG1 repair inh inconclusive, IL1B secr inh 0 and VP16 counter -11%.
